# In PMC5540273 (PLoS ONE, 2017):
# Key:
# Conditions in all cases: concentration: 1 μM,replicates: in singlicate; n = 1
# [1] = system: TESK1
# [2] = system: TGFBR1
# [3] = system: TGFBR2
# [4] = system: TIE1
# [5] = system: T1, TIE2
# T1 construct: gene TEK
# [6] = system: TLK1
# [7] = system: TLK2
# [8] = system: TNIK
# [9] = system: TNK1
# [10] = system: TNK2
# [11] = system: TNNI3K
# [12] = system: T2, TRKA
# T2 construct: gene NTRK1
# [13] = system: TRKB
# [14] = system: T3, TRKC
# T3 construct: gene NTRK3
# [15] = system: TRPM6
# [16] = system: TSSK1B
# [17] = system: TSSK3
# [18] = system: TTK
# [19] = system: TXK
# [20] = system: TYK2(JH1domain-catalytic)
# 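Also: KINOMEscan kinase panel screen.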
SMILES,%Inh [1] [%],%Inh [2] [%],%Inh [3] [%],%Inh [4] [%],%Inh [5] [%],%Inh [6] [%],%Inh [7] [%],%Inh [8] [%],%Inh [9] [%],%Inh [10] [%],%Inh [11] [%],%Inh [12] [%],%Inh [13] [%],%Inh [14] [%],%Inh [15] [%],%Inh [16] [%],%Inh [17] [%],%Inh [18] [%],%Inh [19] [%],%Inh [20] [%]
COc1ccc(Nc2nccc(N3CCC(NC(=O)c4cccc(C#N)c4)C3)n2)cc1 (stereo not drawn) [GSK1379730],46,0,0,16,5,0,0,0,0,11,0,40,14,43,0,0,12,0,41,44
CN(c1ccc2c(c1)nc(NCc1ccc(F)cc1)n2C)c1ccnc(Nc2ccc(CS(C)(=O)=O)cc2)n1.Cl [GW813244],4,0,2,92.2,37,15,10,22,43,0,11,0,7,0,24,0,4,0,80,36
CC(C)S(=O)(=O)N1CCN(Cc2ccc3c(c2)nc(NC(=O)c2ccsc2)n3C[C@H](O)c2ccccc2)CC1 [GW635815],37,0,0,28,0,0,0,65,79,19,8,100,94.2,95.5,18,5,16,29,0,66
Cc1ccc(CC(=O)N2CCc3cc(-c4cn(C)c5ncnc(N)c45)ccc32)cc1 [GSK2634758],36,0,0,89,48,0,0,1,0,42,0,10,34,29,5,6,13,0,8,0
O=C(Nc1ccccc1)c1cccc(Oc2ccc3nccn3n2)c1,0,0,0,94.1,0,100,0,0,33,0,2,0,0,21,0,0,0,0,0,5
COc1cc2nccc(Nc3ccc(Oc4ccccc4)cc3)c2cc1OC.Cl [GI261656],5,2,0,0,0,0,0,0,92.8,47,0,11,6,6,58,0,11,0,19,4
CCN1CCN(CCCC(=O)Nc2n[nH]c3nc(-c4ccc(O)cc4)c(Br)cc23)CC1 [SB-731579],0,0,0,19,0,8,0,7,34,0,0,38,2,0,0,0,0,0,0,52
Nc1nccc(-c2ccc3c(N)n[nH]c3c2)n1 [GSK1034945],2,,0,0,0,14,0,2,0,5,13,0,0,0,26,0,27,0,0,34
Cc1ccc2c(-c3ccnc(Nc4ccc(C(F)(F)F)cc4)n3)cnn2n1 [GW819776],0,21,60,0,6,18,17,9,13,0,3,0,0,0,43,0,0,38,0,5
CCn1c(-c2nonc2N)nc2cncc(Br)c21 [SB-738004],19,0,0,0,0,9,6,18,0,0,0,56,20,44,0,0,25,0,0,58
CN1CCN(CCCNc2nccc(-c3c(-c4ccc(F)cc4)nn4cc(C(N)=O)ccc34)n2)CC1 [GW622475],23,92.3,77,6,0,39,0,76,0,13,3,43,10,6,23,18,24,8,47,0
Cn1ccc2ncnc(Oc3ccc(NC(=O)Nc4cncc(C(F)(F)F)c4)c(Cl)c3)c21,0,0,0,80,92.8,5,0,0,0,0,61,51,55,88,0,0,0,0,0,0
COc1cccc(CNC(=O)NC2CCN(c3ccnc(Nc4cc(OC)c(OC)c(OC)c4)n3)C2)c1 (stereo not drawn) [GSK1379765],40,24,0,100,0,0,0,0,0,8,0,52,7,55,0,0,18,22,0,54
Cc1cccc(-c2nc(Nc3ccncc3)c3sccc3n2)n1 [GW869641],10,,95.6,43,38,0,9,55,26,0,7,6,6,5,38,0,24,27,0,20
Cn1ccc2ncnc(Oc3ccc(NC(=O)Nc4cnn(C(C)(C)C)c4)c(Cl)c3)c21,0,13,5,78,73,17,0,72,0,0,54,39,56,82,0,0,7,4,0,0
Cn1ccc2ncnc(Oc3ccc(NC(=O)Nc4cc(C(C)(C)C)on4)c(Cl)c3)c21,0,13,0,88,97.1,15,0,92.5,0,0,90.7,96.1,96.4,99.1,0,0,3,2,0,7
COc1cc2ncn(-c3cc(OCC4CCCCC4)c(C(N)=O)s3)c2cc1OC [GSK204559],18,0,0,19,0,6,12,58,5,4,5,31,0,0,13,0,3,30,0,12
COC(=O)c1cccc(NC(=O)NC2CCN(c3ccnc(NCc4ccc(F)cc4)n3)CC2)c1 [GSK1379860],16,25,0,0,0,0,0,0,0,15,0,0,12,24,0,0,11,0,7,13
Cc1ccn2nc(-c3ccc(F)cc3)c(-c3ccncc3)c2c1.Cl [GW457859],34,12,0,0,0,6,0,58,0,0,0,6,39,24,14,0,0,0,20,26
